Screening data (PubChem BioAssay)
Tau fluor cs – counter-screen for tau fibril formation inhibitors. tau K18 P301L Alexa594 fluorescence, heparin fibrillization. Potency, µM (series often up to 57.7 µM), for the others: at the highest dose activity change, negative = decrease. actives 0.93% (n = 280,000); note: potency is the fitted concentration of half-maximal effect; nearly all actives have a fitted effect of over 55% in size
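Human tau K18 P301L (15 uM unlabeled, 0.24 uM Alexa 594-labeled) in 100 mM sodium acetate pH 7 with 20 uM heparin, 6 hr at 37 C. ThT 30 uM added, 1 hr ambient; Alexa 594 FP and total fluorescence read at 555/632 nm.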
Tau fibril ThT – tau fibrillization inhibition (ThT binding). recombinant tau K18 P301L, heparin-induced fibrillization, ThT fluorescence. Potency, µM (doses to about 57.4 µM), for the others: at the top dose activity, negative = inhibition, most hits filed as inhibitors. actives 2.1% (n = 270,000); note: potency is the fitted concentration of half-maximal effect; nearly all actives have a fitted effect of over 55% in size
Target sequence (P10636 561-689 P618L limits assumed): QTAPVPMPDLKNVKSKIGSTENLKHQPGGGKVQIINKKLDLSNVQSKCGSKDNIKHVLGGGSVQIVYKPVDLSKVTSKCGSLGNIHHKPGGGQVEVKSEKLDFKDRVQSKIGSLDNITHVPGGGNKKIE
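Heparin-induced fibrillization of the P301L-mutant K18 repeat-domain fragment of human tau was followed by ThT binding in quantitative high-throughput format.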
Tau FP inhib – blocks human tau fibril formation measured by polarization; K18 P301L tau heparin fibrillization, Alexa594 FP, 6 h; Potency, µM (highest dose often 57.7 µM), for inactives: at the highest dose activity, negative = inhibition, actives largely listed as inhibitors; actives 0.39% (n = 280,000); note: potency is the fitted concentration of half-maximal effect; nearly all actives have a fitted effect of over 55% in size
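Heparin (20 uM) drove fibril formation of recombinant tau K18 P301L, 15 uM unlabeled with 0.24 uM Alexa 594 label, for 6 hr at 37 C in 100 mM sodium acetate pH 7. Fluorescence polarization (555/632 nm) read 1 hr after 30 uM ThT.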
G9a block – blocks human histone lysine methyltransferase G9a; Q96KQ7; Potency, µM (highest dose often 102 µM), for inactives: at the highest dose activity, negative = inhibition, actives largely listed as inhibitors; G9a H3K9 monomethylation, AlphaScreen, 2 h; actives 8.8% (n = 350,000); note: potency is the fitted concentration of half-maximal effect; nearly all actives have a fitted effect of over 75% in size
Target sequence (Q96KQ7 913-1193 limits assumed): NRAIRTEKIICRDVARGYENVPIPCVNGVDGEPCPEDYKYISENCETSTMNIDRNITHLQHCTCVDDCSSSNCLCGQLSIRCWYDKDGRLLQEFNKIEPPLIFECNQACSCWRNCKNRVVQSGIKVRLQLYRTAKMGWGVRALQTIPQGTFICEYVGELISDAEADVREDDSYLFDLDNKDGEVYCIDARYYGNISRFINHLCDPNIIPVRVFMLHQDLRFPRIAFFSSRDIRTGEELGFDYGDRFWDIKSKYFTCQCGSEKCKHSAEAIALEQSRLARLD
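AlphaScreen read-out: biotin-H3K9 peptide (500 nM) methylation by 20 nM enzyme with 20 uM SAM, 2 h at room temperature after 15 min compound preincubation; anti-monomethyl H3K9 antibody plus donor/acceptor beads, 10 min dark.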
FBPA coupling cs – counter-screen for Giardia aldolase inhibitors: coupling enzyme system | AID 2472 | actives 0.67% (n = 290,000) | coupling enzyme system counterscreen, AmpLite Red fluorescence | activity change, negative = inhibition, % at 58.2 µM, hits read low; in the data active = activity change below about -30%
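Counterscreen of the coupled detection system alone, without aldolase: glyceraldehyde-3-phosphate coupling enzymes plus AmpLite Red readout. Compounds at 57.5 uM final, 10 min RT preincubation, 20 min RT reaction, fluorescence 525/598 nm.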
Sfp PPTase inh – blocks B. subtilis Sfp PPTase activity | Q9F4F7 | Biochemical Sfp PPTase activity, qHTS | Potency, µM, for the others: largest response in the series, negative = inhibition, usual class: inhibitors | actives 3.5% (n = 310,000);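 note: the enzyme is Sfp with the accession as filed and its product quenches rhodamine fluorescence; potency is the fitted concentration of half-maximal effect; 0% = enzyme reaction without inhibitor and -100% = no enzyme wells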
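Sfp 15 nM + cpd, 15 min RT; start w/ rhodamine-CoA 5 uM, BHQ-2-YbbR 12.5 uM (final); 50 mM Hepes pH 7.6, 10 mM MgCl2, 0.01% NP-40, 0.01% BSA; read 525/598 nm at 0 and 30 min.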
* marks the source's active call; other numbers are inactive results; ? = inconclusive; . = no result given; [ ] = another dose, or the depositor's remark. An excerpt weighted towards active compounds, which were near 11% of everything screened. Unless noted, calls come from the whole dose curve; as a rule, active = well fitted curve in the direction sought with a large enough effect; inconclusive = small, poorly fitted or top-dose-only effect, or another doubt; inactive = no such curve, though single readings can be large; an effect the other way counts as inactive or inconclusive. Unless noted, % is set by controls: 0 for no effect and ±100 for the full control effect.

SMILES	Tau fluor cs	Tau fibril ThT	Tau FP inhib	G9a block	FBPA coupling cs	Sfp PPTase inh
O=C1c2nccnc2C(=O)N1c1ccc(C(F)(F)F)cc1	4%	0%	3%	50µM*	2	9%
Cc1c2ccccc2cc[n+]1CCCS(=O)(=O)[O-]	11%	0%	9%	-27%	0	20%
Cc1csc(NC(=O)c2cc(-c3ccccc3)nc3ccccc23)n1	?	-4%	?	71µM*	-1	18%
CCN(C(=O)CSc1nncn1-c1ccccc1)c1c(N)n(Cc2ccccc2)c(=O)[nH]c1=O	0%	0%	-5%	?	3	9%
Cc1cc(SCC(=O)N/N=C/c2ccc(O)cc2O)c(C)cc1Br	16µM*[quencher]	?	-7%	4%	1	-19%
COc1ccc(N(C(C)C(=O)NCc2ccco2)S(C)(=O)=O)cc1 (stereo not given)	-12%	?	-15%	50µM*	-1	-18%
COc1ccccc1CNC(=O)COCc1cc(-c2cccs2)on1	-16%	-11%	2%	-15%[59 µM]	.	.
O=C(COC(=O)c1cc(-c2ccccc2Cl)nc2ccccc12)Nc1ncc(C(F)(F)F)cc1Cl	-21%	-3%	-4%	-20%[59 µM]	3	40µM*
N#Cc1nc(-c2ccco2)oc1N1CCN(c2ccccc2)CC1	?	?	4%	?	4	-7%
COc1ccc(O)c(C(=O)c2cc(C(=O)NCCc3ccccc3)c(=O)n(CCc3ccccc3)c2)c1	-8%	-6%	11%	8.9µM*	-1	-10%
COc1ccc(NC(=O)COC(=O)CCNS(=O)(=O)c2ccc(Cl)cc2)cc1	-7%	.	-6%	-35%	0	19%
COc1ccc(CNC(=O)C2CCCN(C(=O)N3CCOc4ccccc43)C2)cc1 (stereo not given)	-3%	-8%	-6%	-47%[59 µM]	.	.
COc1cc(C(=S)N2CCOCC2)ccc1OC(=O)c1ccccc1[N+](=O)[O-]	.	.	.	.	-5	-15%
CCn1c(O)c(/C=N/N=C2CCCCC2)c2cc(C3=NNC(=O)CC3)ccc21	-28%	10µM*	-4%	?	-35*	?
COc1ccc(C(=O)N2CCC3(CCN(C)CC3)CC2)cc1	.	.	.	15%[12.7 µM]	0	3%
Cc1ccc(C(=O)NCC(=O)OCC(=O)NC(C)C2CC3CCC2C3)cc1 (stereo not given)	.	.	.	28µM*	.	.
CN(CCCNC(=O)c1cn(C)c2ccc(S(=O)(=O)N(C)C)cc2c1=O)c1ccccc1	?	?	?	50µM*	-4	5%
COCCSc1nnc(NC(=O)CSCc2ccccc2)s1	-4%	-3%	6%	14µM*	0	15%
Oc1cccc(/C=N/N2CCN(c3ccccn3)CC2)c1	-18%	?	3%	.	0	5%
CCOc1ccc(NC(=O)CCC(=O)NNS(=O)(=O)c2ccccc2[N+](=O)[O-])cc1	-12%	-17%	7%	.	-1	-11%
CCn1c2ccccc2c2cc(NC(=O)CN(C)CC(=O)Nc3ccc(N4CCOCC4)cc3)ccc21	?	?	15%	40µM*	0	15%
CNC(=O)c1c(NC(=O)CCS(=O)(=O)c2ccccc2)sc2c1CCN(C(=O)OC)C2	.	.	.	50µM*	.	.
Cc1ccc2[nH]c(=O)c(CN(CC3CCCO3)C(=S)NCc3ccco3)cc2c1 (stereo not given)	-10%	6%	?	-8%[59 µM]	2	-5%
Cc1[nH]c2ccccc2c1/C=N/Nc1ccc([N+](=O)[O-])cc1S(=O)(=O)Nc1ccc(Cl)cc1	3.2µM*[quencher]	3.2µM*	2%	?	0	4%
CSc1ncccc1C(=O)OCC(=O)C(C)(C)C	-4%	-2%	5%	?	0	15%
SMILES	Tau fluor cs	Tau fibril ThT	Tau FP inhib	G9a block	FBPA coupling cs	Sfp PPTase inh
O=C(c1cccc([N+](=O)[O-])c1)N1CCN(C/C=C/c2ccccc2)CC1	-8%	-9%	1%	-22%	1	2%
O=C(CNC(=O)c1ccccc1)OCc1cc(=O)n2nc(C3CC3)sc2n1	1%	-3%	-1%	12%[59 µM]	.	.
O=[N+]([O-])c1cccnc1-n1cnc2ccccc21	8%	9%	5%	45µM*	-5	10µM*
CCOC(=O)c1sc(NC(=O)Nc2cccc(Cl)c2)cc1C	3.5µM*[quencher]	-23%	?	-2%[59 µM]	-2	-1%
CSc1nn2cc(CCN3CCOCC3)c(-c3ccc(F)cc3)nc2c1C#N	0%	5%	-2%	17%	2	13%
O=C1c2ccccc2C(=O)N1CSc1nnc(Nc2ccccc2)s1	1%	1%	-3%	?	3	2%
COc1ccc(S(=O)(=O)Nc2cc3c(cc2NCc2ccccc2)n(C)c(=O)n3C)cc1OC	?	?	-7%	13µM*	.	.
O=C1CC(=O)N(Cc2ccco2)C(=S)N1	-24%	?	?	8.9µM*	-23	22µM*
NC(=O)[C@@H]1CCNc2c(I)cc([N+](=O)[O-])cc2C(=O)N[C@@H](CCC(=O)O)C(=O)N[C@@H](CO)C(=O)N1	-6%	2%	-8%	10µM*	-4	-28%
S=C(NC1CC2CCC1C2)N1CCN(c2cccc(Cl)c2)CC1 (stereo not given)	?	-15%	-3%	35%	-2	9%
CCOC(=O)c1cnc(-n2nc(C)cc2C)nc1Nc1ccc(O)cc1	2%	3%	-7%	?	-1	0%
CCOC(=O)c1ccc(NC(=O)COc2ccc(CNC3CCCCC3)cc2OC)cc1	2%	-3%	11%	-10%	1	-4%
O=S(=O)(NCCc1ccccc1)c1cccc2cccnc12	-13%	-6%	-1%	50µM*	-3	9%
CCn1c(C)[n+](Cc2ccccc2)c2ccc(Cl)cc21	-2%	-6%	-2%	?	-1	-10%
Clc1ccc(CNc2ccccc2NCc2ccc(Cl)nc2)cn1	?	?	3%	3.2µM*	-3	-2%
Cc1ccc2c(c1C)NC(C(=O)O)C1CC=CC21 (stereo not given)	?	11µM*	?	8.9µM*	-6	45µM*
Cc1ccc(S(=O)(=O)/N=C2/NC(=O)/C(=C/c3cc([N+](=O)[O-])ccc3O)S2)cc1	.	.	.	11µM*	17	-58%
CCN(CC)C(=O)c1ccc2c(=O)n(CCOC)c(=S)[nH]c2c1	-9%	-10%	3%	45µM*	3	-25%
S=c1[nH]nc(COc2ccc(Cl)cc2)n1-c1ccccc1	.	.	.	15%[0.501 µM]	5	13%
S=c1[nH]nc(-c2ccccn2)n1/N=C/c1cccc2ccccc12	-2%	-12%	0%	0.4µM*	-9	-12%
